The test addresses frog Peroxisome Proliferator-activated Receptor-gamma (PPARg), pparg (gene 397769) (UniProt P37234). Kind of test: ATG_frPPARg_EcoTox2: Attagene TRANS-FACTORIAL EcoTox-2 HepG2 Assay for frog Peroxisome Proliferator-activated Receptor-gamma (PPARg). As for the experimental part: ATG_EcoTox2 is a cell-based, multiplexed assay created by modifying the existing Attagene TRANS-FACTORIAL system to include a panel of nuclear receptors from some or all the following species: human (Homo sapiens), african clawed frog (Xenopus laevis), rainbow trout (Oncorhynchus mykiss), japanese medaka (Oryzias latipes), and zebrafish (Danio rerio). The ECOTOX2-FACTORIAL format uses HepG2, a human liver cell line, with measurements taken at 24 hours after chemical dosing in a 24-well plate. ATG_frPPARg_EcoTox2 is one of 29 assay components calculated in the ATG_EcoTox2 assay. It is designed to make measurements of mRNA induction, a form of inducible reporter, as detected with fluorescence intensity signals by Reverse transcription polymerase chain reaction (RT-PCR) and Capillary electrophoresis technology.The assay endpoint ATG_frPPARg_EcoTox2 was analyzed in the positive analysis fitting direction relative to DMSO as the negative control and baseline of activity. Using a type of inducible reporter, measures of mRNA for gain-of-signal activity can be used to understand the reporter gene at the transcription factor-level as they relate to the gene PPARg. Furthermore, this assay endpoint can be referred to as a primary readout, because this assay has produced multiple assay endpoints where this one serves a reporter gene function. […]

Results filed as inconclusive are left out. Activity calls are given as the source filed them. How the source made its calls: active means hit-call score of the fitted dose curve at least 0.9, where 1 is the maximum; inconclusive means response in the unintended direction; inactive means score below 0.9.

Chain of frog Peroxisome Proliferator-activated Receptor-gamma (PPARg), pparg (gene 397769) (P37234 whole entry, looked up): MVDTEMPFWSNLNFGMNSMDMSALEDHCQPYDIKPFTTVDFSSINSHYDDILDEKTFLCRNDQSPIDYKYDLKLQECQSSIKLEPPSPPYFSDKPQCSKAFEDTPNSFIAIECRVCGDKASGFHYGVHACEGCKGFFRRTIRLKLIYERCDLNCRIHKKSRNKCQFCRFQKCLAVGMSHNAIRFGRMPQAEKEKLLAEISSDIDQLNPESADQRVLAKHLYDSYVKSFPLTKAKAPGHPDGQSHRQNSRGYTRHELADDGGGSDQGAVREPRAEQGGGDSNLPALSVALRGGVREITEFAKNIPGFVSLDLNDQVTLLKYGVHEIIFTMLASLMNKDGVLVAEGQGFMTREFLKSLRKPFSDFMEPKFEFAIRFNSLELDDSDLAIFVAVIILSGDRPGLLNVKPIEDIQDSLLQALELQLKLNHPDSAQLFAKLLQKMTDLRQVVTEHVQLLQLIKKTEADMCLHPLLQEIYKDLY

Consider `O=S(=O)(O)C(F)(F)C(F)(F)C(F)(F)C(F)(F)C(F)(F)C(F)(F)F`, for which the call was inactive.

For `CCCCOCN(C(=O)CCl)c1c(CC)cccc1CC`, the result was inactive.

Source of the values: PubChem BioAssay AID2284349 (EPA ToxCast).
